These results are taken from article PMC2807882, “Conservation of DNA-binding specificity and oligomerisation properties within the p53 family”.

Targets include Hsp53 (Homo sapiens, UniProt P04637 1-393); Xlp53 (Xenopus laevis, UniProt Q7T1D0 1-362); Mmp53 (Mus musculus, UniProt P02340 1-390).
Test in all cases: fluorescence anisotropy competition titration; 25 mM sodium phosphate (purification buffer pH 7.2), 225 mM NaCl, 10% v/v glycerol, 5 mM DTT, 0.2 mg/mL BSA, 22 C; low values mean tight binding
Common to all, as to details: protein: recombinant; tags: N-terminal 6xHis-lipoyl-TEV tag, cleaved; chain copies: 4; dsDNA, one strand shown

Another assay has as its target T1, Dmp53 (Drosophila melanogaster, UniProt Q9N6D8 1-385).
T1 sequence: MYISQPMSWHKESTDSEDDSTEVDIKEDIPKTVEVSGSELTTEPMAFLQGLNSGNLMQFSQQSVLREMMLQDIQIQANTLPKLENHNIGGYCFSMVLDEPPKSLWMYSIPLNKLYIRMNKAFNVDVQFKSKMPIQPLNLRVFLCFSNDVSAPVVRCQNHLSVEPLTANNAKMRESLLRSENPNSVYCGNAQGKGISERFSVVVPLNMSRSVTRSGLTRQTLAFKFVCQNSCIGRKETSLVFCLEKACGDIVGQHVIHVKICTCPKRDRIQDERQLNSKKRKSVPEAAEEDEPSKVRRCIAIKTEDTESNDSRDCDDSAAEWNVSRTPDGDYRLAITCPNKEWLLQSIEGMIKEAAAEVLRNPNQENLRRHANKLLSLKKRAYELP

A further assay has as its target T2, Drp53 (Danio rerio, UniProt P79734 1-373).
T2 sequence: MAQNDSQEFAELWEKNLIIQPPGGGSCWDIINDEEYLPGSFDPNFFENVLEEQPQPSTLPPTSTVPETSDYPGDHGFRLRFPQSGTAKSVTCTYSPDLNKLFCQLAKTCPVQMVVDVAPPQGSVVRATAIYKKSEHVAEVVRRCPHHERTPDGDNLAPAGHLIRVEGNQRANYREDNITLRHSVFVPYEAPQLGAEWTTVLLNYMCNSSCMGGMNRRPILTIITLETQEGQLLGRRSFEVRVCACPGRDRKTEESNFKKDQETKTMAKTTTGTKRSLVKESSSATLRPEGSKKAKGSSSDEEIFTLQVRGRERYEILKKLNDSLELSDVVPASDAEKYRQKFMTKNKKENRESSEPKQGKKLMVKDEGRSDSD

In the next assay the target is T3, ΔNp63α (Homo sapiens, UniProt Q9H3D4-2 1-586).
T3 sequence: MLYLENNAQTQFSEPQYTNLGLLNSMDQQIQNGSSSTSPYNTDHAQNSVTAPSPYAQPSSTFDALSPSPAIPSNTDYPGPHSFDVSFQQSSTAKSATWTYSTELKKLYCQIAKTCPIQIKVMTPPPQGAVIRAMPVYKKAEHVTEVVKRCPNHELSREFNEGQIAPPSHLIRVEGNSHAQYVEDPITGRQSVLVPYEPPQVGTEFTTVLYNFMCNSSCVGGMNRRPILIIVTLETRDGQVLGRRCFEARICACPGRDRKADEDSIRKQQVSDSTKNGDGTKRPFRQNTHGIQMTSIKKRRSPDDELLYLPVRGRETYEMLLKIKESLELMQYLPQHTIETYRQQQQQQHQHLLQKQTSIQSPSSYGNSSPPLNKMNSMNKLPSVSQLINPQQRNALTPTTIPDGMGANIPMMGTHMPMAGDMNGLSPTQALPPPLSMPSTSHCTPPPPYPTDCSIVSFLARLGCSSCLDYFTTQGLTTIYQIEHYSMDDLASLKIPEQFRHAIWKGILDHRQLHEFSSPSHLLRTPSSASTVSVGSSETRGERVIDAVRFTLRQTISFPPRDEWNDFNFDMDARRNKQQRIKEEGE

The target in the next assay is T4, ΔNp63β (Homo sapiens, UniProt Q9H3D4-4 1-461).
T4 sequence: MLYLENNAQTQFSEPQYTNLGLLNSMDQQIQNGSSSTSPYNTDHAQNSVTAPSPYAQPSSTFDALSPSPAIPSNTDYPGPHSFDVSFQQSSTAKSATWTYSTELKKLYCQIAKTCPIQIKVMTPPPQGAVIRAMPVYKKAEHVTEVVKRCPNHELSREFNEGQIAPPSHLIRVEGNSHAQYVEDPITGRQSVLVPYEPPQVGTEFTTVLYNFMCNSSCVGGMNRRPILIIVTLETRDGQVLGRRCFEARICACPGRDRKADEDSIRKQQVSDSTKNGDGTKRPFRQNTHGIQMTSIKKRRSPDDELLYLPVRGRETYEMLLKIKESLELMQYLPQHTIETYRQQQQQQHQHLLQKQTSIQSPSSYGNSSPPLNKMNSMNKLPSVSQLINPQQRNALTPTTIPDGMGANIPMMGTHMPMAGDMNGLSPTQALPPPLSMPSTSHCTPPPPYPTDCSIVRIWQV

Another assay concerns the target T5, ΔNp63γ (Homo sapiens, UniProt Q9H3D4-6 1-393).
T5 sequence: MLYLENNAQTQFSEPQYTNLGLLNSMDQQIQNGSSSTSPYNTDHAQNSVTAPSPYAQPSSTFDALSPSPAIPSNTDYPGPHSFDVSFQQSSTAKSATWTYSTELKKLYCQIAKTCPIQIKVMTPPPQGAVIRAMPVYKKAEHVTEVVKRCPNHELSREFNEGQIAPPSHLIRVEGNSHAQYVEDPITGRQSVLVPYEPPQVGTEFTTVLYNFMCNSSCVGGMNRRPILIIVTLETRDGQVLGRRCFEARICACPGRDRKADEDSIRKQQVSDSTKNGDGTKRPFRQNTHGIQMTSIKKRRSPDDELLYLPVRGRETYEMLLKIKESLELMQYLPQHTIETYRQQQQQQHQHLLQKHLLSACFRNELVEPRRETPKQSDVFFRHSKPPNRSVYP

The target of the next assay is T6, ΔNp73β (Homo sapiens, UniProt O15350-9 1-450).
T6 sequence: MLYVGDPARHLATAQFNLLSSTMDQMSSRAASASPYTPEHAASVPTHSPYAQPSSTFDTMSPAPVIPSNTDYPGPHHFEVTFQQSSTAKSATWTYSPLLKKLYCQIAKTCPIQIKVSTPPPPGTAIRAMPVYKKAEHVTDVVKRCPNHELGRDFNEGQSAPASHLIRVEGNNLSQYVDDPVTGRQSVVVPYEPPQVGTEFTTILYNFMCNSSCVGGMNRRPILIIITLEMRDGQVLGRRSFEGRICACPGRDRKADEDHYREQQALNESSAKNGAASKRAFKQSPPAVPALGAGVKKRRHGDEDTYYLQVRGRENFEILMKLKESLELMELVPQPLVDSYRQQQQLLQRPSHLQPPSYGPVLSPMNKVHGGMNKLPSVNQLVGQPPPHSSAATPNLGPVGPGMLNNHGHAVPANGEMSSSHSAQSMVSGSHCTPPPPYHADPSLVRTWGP

For another assay, the target named is T7, p73CT (Homo sapiens, UniProt O15350 104-383).
T7 sequence: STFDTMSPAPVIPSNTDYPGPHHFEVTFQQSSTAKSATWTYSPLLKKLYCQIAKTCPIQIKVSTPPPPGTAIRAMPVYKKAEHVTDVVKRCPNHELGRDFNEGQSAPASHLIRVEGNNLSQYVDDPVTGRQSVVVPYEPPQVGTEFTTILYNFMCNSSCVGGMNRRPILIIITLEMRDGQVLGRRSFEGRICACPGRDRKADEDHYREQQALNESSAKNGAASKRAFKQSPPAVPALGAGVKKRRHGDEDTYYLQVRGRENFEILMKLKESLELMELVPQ

Chain of Hsp53 (P04637 whole entry): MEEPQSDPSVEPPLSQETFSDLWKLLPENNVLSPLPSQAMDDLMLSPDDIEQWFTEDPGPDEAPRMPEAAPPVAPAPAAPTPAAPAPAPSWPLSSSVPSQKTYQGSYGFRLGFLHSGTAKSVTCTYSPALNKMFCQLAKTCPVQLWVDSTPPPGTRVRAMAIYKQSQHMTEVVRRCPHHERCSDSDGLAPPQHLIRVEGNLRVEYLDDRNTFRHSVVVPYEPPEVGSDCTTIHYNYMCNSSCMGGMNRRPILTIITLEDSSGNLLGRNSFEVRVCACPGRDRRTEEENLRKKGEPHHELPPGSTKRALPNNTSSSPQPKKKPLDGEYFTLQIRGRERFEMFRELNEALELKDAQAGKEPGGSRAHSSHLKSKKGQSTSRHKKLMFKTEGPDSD
Chain of Mmp53 (P02340 whole entry): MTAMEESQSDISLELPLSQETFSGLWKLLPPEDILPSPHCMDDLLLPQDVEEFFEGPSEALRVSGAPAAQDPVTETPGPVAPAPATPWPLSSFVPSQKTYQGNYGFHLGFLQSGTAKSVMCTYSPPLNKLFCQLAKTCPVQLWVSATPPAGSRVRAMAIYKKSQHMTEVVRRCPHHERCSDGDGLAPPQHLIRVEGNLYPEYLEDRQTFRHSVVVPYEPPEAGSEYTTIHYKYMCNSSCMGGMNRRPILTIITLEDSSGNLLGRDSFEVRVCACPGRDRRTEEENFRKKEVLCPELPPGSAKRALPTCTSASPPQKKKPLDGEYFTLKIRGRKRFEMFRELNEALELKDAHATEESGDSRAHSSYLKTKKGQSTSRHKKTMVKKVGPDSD
Chain of Xlp53 (Q7T1D0 entry or part of it): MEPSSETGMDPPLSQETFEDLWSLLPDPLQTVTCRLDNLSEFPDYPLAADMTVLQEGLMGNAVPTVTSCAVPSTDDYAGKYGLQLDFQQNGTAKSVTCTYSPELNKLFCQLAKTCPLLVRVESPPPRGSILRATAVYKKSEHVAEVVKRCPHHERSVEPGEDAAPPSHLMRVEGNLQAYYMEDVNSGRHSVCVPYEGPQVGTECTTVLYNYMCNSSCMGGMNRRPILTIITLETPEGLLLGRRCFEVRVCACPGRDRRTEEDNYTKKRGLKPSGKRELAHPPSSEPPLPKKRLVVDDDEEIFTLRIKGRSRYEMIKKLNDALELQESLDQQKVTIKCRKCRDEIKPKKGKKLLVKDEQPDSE

In the case of CGCTGACATGTCCGGACATGTCCCGC, the binding signal was 0.02 delta log10 Kd with Dmp53; 0.22 delta log10 Kd in the assay with Drp53; 0.16 delta log10 Kd with Hsp53; 0.13 delta log10 Kd with Xlp53; 0.08 delta log10 Kd with ΔNp63α; 0.1 delta log10 Kd in the assay with ΔNp63β. In addition, the binding signal with ΔNp63γ was 0.1 delta log10 Kd; in the assay with ΔNp73β, 0.11 delta log10 Kd; in the assay with Mmp53, 0.18 delta log10 Kd; in the assay with p73CT, 0.09 delta log10 Kd.
As to CGCGGACATGTTCGGACATGTCCCGC, the binding signal with Dmp53 was found to be 0.17 delta log10 Kd; with Drp53 it was 0.38 delta log10 Kd; in the assay with Hsp53 it was 0.34 delta log10 Kd; in the assay with Xlp53 it was 0.39 delta log10 Kd; with ΔNp63α it was 0.17 delta log10 Kd; with ΔNp63β, 0.47 delta log10 Kd. Also, the binding signal came to 0.33 delta log10 Kd with ΔNp63γ, 0.48 delta log10 Kd in the assay with ΔNp73β, 0.19 delta log10 Kd with Mmp53 and 0.36 delta log10 Kd with p73CT.
In the case of CGCGGACATGTCAGGACATGTCCCGC, the binding signal with Dmp53 amounted to 0.14 delta log10 Kd; with Drp53 it was 0.32 delta log10 Kd; with Hsp53 it was 0.31 delta log10 Kd; with Xlp53, 0.27 delta log10 Kd; in the assay with ΔNp63α it was 0.09 delta log10 Kd; in the assay with ΔNp63β, 0.13 delta log10 Kd. Besides, the binding signal with ΔNp63γ stood at 0.13 delta log10 Kd; with ΔNp73β it was 0.27 delta log10 Kd; in the assay with Mmp53, 0.2 delta log10 Kd; in the assay with p73CT, 0.2 delta log10 Kd.
Consider CGCGGCCATGTCCGGACATGTCCCGC, for which the binding signal with Dmp53 turned out to be 0.75 delta log10 Kd; with Drp53, 0.86 delta log10 Kd; with Hsp53, 0.66 delta log10 Kd; with Xlp53 it was 0.82 delta log10 Kd; in the assay with ΔNp63β, 0.88 delta log10 Kd; with ΔNp63γ it was 0.93 delta log10 Kd. The binding signal with Mmp53 was 0.46 delta log10 Kd.
Consider CGCGGACATTTCCGGACATGTCCCGC, for which the binding signal with Dmp53 amounted to 1.55 delta log10 Kd; in the assay with Drp53, 1.37 delta log10 Kd; with Hsp53, 0.44 delta log10 Kd; in the assay with Xlp53, 0.88 delta log10 Kd; with ΔNp63α, 1.1 delta log10 Kd; with ΔNp63β, 1.2 delta log10 Kd. Moreover, the binding signal with ΔNp63γ worked out at 1.46 delta log10 Kd; with ΔNp73β, 1.43 delta log10 Kd; with Mmp53, 0.65 delta log10 Kd; with p73CT, 1.58 delta log10 Kd.
On to CGCGGACACGTCCGGACATGTCCCGC, for which the binding signal came to 0.25 delta log10 Kd in the assay with Dmp53; 0.65 delta log10 Kd with Drp53; 0.53 delta log10 Kd in the assay with Hsp53; 0.7 delta log10 Kd with Xlp53; 0.25 delta log10 Kd in the assay with ΔNp63α; 0.57 delta log10 Kd in the assay with ΔNp63β. Also, the binding signal with ΔNp63γ was determined as 0.52 delta log10 Kd; with ΔNp73β it was 0.62 delta log10 Kd; with Mmp53 it was 0.36 delta log10 Kd; with p73CT, 0.58 delta log10 Kd.
As to CGCGGGCATGTCCGGACATGTCCCGC, the binding signal with Dmp53 came out at 0.25 delta log10 Kd; with Drp53, 0 delta log10 Kd; with Hsp53 it was 0.07 delta log10 Kd; with Xlp53, 0.01 delta log10 Kd; in the assay with ΔNp63β, 0 delta log10 Kd; with ΔNp63γ, 0.06 delta log10 Kd. The binding signal with Mmp53 turned out to be 0.03 delta log10 Kd.
Take CGCGGACTTGTCCGGACATGTCCCGC: the binding signal with Dmp53 was found to be 0.36 delta log10 Kd; with Drp53 it was 0.3 delta log10 Kd; with Hsp53, 0.14 delta log10 Kd; with Xlp53 it was 0.16 delta log10 Kd; with ΔNp63α it was 0.06 delta log10 Kd; in the assay with ΔNp63β it was 0.27 delta log10 Kd. The binding signal with ΔNp63γ was determined as 0.41 delta log10 Kd; with ΔNp73β, 0.36 delta log10 Kd; with Mmp53 it was 0.24 delta log10 Kd; in the assay with p73CT, 0.45 delta log10 Kd.
